# Laboratory results taken from PubChem BioAssay (EPA / NIEHS).
# Records with an inconclusive call do not appear. The source holds several records for some structures; these can differ, active in one and inactive in another. The source made the active and inactive calls. Rule for the calls, unless noted: active = hit-call score of the fitted dose curve at least 0.9, where 1 is the maximum; inconclusive = response in the unintended direction; inactive = score below 0.9.
# What was measured:
# [1] = tested on: Sodium/Iodide Symporter (NIS), SLC5A5 (gene 6528); assay: CPHEA_Stoker_NIS_Inhibition_RAIU: CPHEA's Radioactive Iodide Uptake (RAIU) Assay for Sodium/Iodide Symporter (NIS) Inhibition, Stoker and Laws Labs (AID 2283841)
# Procedure, shortened: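 HEK293T cells stably expressing human NIS (hNIS-HEK293T-EPA) were exposed to test chemicals at 0.001–100uM (0.5% final DMSO) with 125I at a final 329pM in HBSS/10mM HEPES pH 7.4. After 2 hours at room temperature and ice-cold washes, intracellular 125I was counted as CPM and normalized to DMSO wells.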
# [2] = CPHEA_Stoker_NIS_Cytotoxicity: Cytotoxicity Assessment for CPHEA's Radioactive Iodide Uptake (RAIU) Assay for Sodium/Iodide Symporter (NIS) Inhibition, Stoker and Laws Labs (AID 2283897);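 for AC50: active means loss of ATP signal versus DMSO meaning cytotoxicity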
# Procedure, shortened: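 hNIS-HEK293T-EPA human kidney cells were exposed for 2 hours at room temperature to test chemicals (0.001–100uM, 0.5% final DMSO) in HEPES-buffered HBSS, pH 7.4. Viability was read as ATP content by luciferase bioluminescence, loss of signal versus DMSO.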
# [3] = tested on: zebrafish Peroxisome Proliferator-activated Receptor gamma (PPARg), gene 557037; assay: ATG_zfPPARg_XSP2: Attagene TRANS-FACTORIAL Multi-Species (XSP2) HepG2 Assay for zebrafish Peroxisome Proliferator-activated Receptor gamma (PPARg) (AID 2283833);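 note: reporter mRNA from a zebrafish PPARg GAL4 chimera measured by RT-PCR and capillary electrophoresis; actives increase reporter signal over DMSO so AC50 reflects activation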
# Procedure, shortened: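 After 24 h chemical exposure, RNA from transiently transfected HepG2 (chimeric NR-Gal4 TRANS reporters) was reverse-transcribed, PCR-amplified, 6-FAM-labelled, HpaI-cut and sized by capillary electrophoresis. Induction was scored in the positive direction relative to DMSO.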
# [4] = ATG_M_61_XSP2: Attagene TRANS-FACTORIAL Multi-Species (XSP2) HepG2 Assay for M61 Transcription Factor (Internal Marker) (AID 2283835; active = hit-call score of the fitted dose curve at least 0.9, where 1 is the maximum; inactive = score below 0.9;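 note: reporter mRNA of an internal background marker read by RT-PCR and capillary electrophoresis; active means a rise in signal above the DMSO baseline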)
# Procedure, shortened: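 HepG2 cells transiently transfected with multiple GAL4-UAS reporter units; 3 nM 6-alpha-fluorotestosterone and 1.5 nM norgestrel present to stimulate androgen receptor. After 24 h compound exposure, reporter mRNA measured by RT-PCR and capillary electrophoresis fluorescence, gain-of-signal versus DMSO baseline.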
# [5] = molecular target: zebrafish Thyroid Hormone Receptor beta (TRb), thrb (gene 30607) (UniProt Q9PVE4); assay: ATG_zfTRb_XSP2: Attagene TRANS-FACTORIAL Multi-Species (XSP1) HepG2 Assay for zebrafish Thyroid Hormone Receptor beta (TRb) (AID 2283836)
# Procedure: ATG_XSP2_multi-species_TRANS is a cell-based, multiplexed assay created by modifying the existing Attagene TRANS-FACTORIAL system to include a panel of nuclear receptors from some or all the following species: human (Homo sapiens), mouse (Mus musculus), frog (Xenopus laevis), zebrafish (Danio rerio), chicken (Gallus gallus), and turtle (Chrysemys picta). The ECOTOX-FACTORIAL format uses HepG2, a human liver cell line, with measurements taken at 24 hours after chemical dosing in a 24-well plate. Xsp2 included 3 nM 6-alpha-fluorotestosterone and 1.5 nM norgestrel to stimulate the androgen receptor.ATG_zfTRb_XSP2 is one of 29 assay components measured or calculated from the ATG_XSP2_multi-species_TRANS assay. It is designed to make measurements of mRNA induction, a form of inducible reporter, as detected with fluorescence intensity signals by Reverse transcription polymerase chain reaction (RT-PCR) and Capillary electrophoresis technology.The assay endpoint ATG_zfTRb_XSP2 was analyzed in the positive analysis fitting direction relative to DMSO as the negative control and baseline of activity. Using a type of inducible reporter, measures of mRNA for gain-of-signal activity can be used to understand the reporter gene at the transcription factor-level as they relate to the gene TR. Furthermore, this assay endpoint can be referred to as a primary readout, because this assay has produced multiple assay endpoints where this one serves a reporter gene function. To generalize the intended target to other relatable targets, this assay endpoint is annotated to the nuclear receptor intended target family, where the subfamily is non-steroidal.
# Human liver HepG2 cells are transiently transfected with multiple reporter transcription units (MRTUs) in 6-well plates using FuGene 6 reagent (Roche; 3 ml FuGene/1 mg DNA). The MRTU constructs are regulated by a cis-regulating element (promoter). […] A major difference between the CIS and TRANS system is that in CIS activities of endogenous TFs are measured, whereas the TRANS assay evaluates changes in activities of exogenous, chimeric NR-Gal4 proteins. […] At the end of 24 hour incubation, total RNA was isolated using TriZol reagent (Invitrogen). The isolated RNA is then reverse-transcribed using oligo(dT) primer and Mo-MLV reverse transcriptase (Invitrogen) with DNAse I (Ambion) treatment for 30 min. The one-tenth of the produced cDNA was amplified by PCR using Taq DNA polymerase (Invitrogen) and two reporter sequence-specific primers. The PCR products were fluorescently labeled by primer extension with 6-arboxyfluorescein (6-FAM) 5'-labeled reporter sequence-specific primer (2 min at 95 C, 20 s at 68 C and 10 min at 72 C) and these products were digested with 5U of HpaI (New England Biolabs) for 2h at 37 C. The fragments were purified using Qiaquick PCR columns (Qiagen), analyzed on an ABI 3130xL genetic analyzer (Applied Biosystems) with peak positions identified by using a set of X-rhodamine (ROX)-labeled MapMarker1000 molecular weight standards (BioVentures). The raw capillary electrophoresis data was processed using Attagraph software (Attagene).
# [6] = molecular target: human Thyroid hormone Receptor alpha (TRa), THRA (gene 7067) (UniProt P10827); assay: ATG_hTRa_XSP2: Attagene TRANS-FACTORIAL Multi-Species (XSP2) HepG2 Assay for human Thyroid hormone Receptor alpha (TRa) (AID 2283838)
# Procedure, shortened: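 HepG2 cells were transiently transfected with GAL4-UAS reporter units for chimeric human TRa-Gal4 and dosed for 24 hours, with 3 nM 6-alpha-fluorotestosterone and 1.5 nM norgestrel present. Reporter mRNA was quantified by RT-PCR, FAM labelling and capillary electrophoresis, with gain of signal fitted versus DMSO.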
# [7] = molecular target: frog Thyroid hormone Receptor alpha (TRa), thra-a (gene 397942) (UniProt P15204); assay: ATG_frTRa_XSP2: Attagene TRANS-FACTORIAL Multi-Species (XSP2) HepG2 Assay for frog Thyroid hormone Receptor alpha (TRa) (AID 2283839);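 for AC50: AC50 reflects induction of frog TRa-driven reporter mRNA above DMSO baseline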
# Procedure, shortened: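 Reporter transcripts were measured by RT-PCR with capillary electrophoresis after 24 h dosing of HepG2 carrying transiently transfected multi-reporter units, including a chimeric frog TRa-GAL4 construct. Activity was taken as increase over DMSO vehicle.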
# [8] = molecular target: human Thyroid hormone Receptor beta (TRb), THRB (gene 7068) (UniProt P10828); assay: ATG_hTRb_XSP2: Attagene TRANS-FACTORIAL Multi-Species (XSP2) HepG2 Assay for human Thyroid hormone Receptor beta (TRb) (AID 2283840);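 note: actives raise reporter mRNA so potency reflects agonist-like gain of signal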
# Procedure, shortened: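 Activity of exogenous human TRb–Gal4 fusion measured by reporter mRNA from RT-PCR and capillary electrophoresis, 24 h after dosing transfected HepG2. 6-alpha-fluorotestosterone (3 nM) and norgestrel (1.5 nM) present. Gain-of-signal fit relative to DMSO.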
# [9] = tested on: turtle Thyroid Hormone Receptor, alpha (TRa), gene 101949057; assay: ATG_trTRa_XSP2: Attagene TRANS-FACTORIAL Multi-Species (XSP1) HepG2 Assay for turtle Thyroid Hormone Receptor, alpha (TRa) (AID 2283834);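 note: hits raise reporter mRNA over the DMSO baseline so AC50 marks activators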
# Procedure, shortened: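 Turtle TRa-Gal4 chimera activity in transfected human HepG2 cells: reporter transcripts quantified by RT-PCR, 6-FAM labelling and capillary electrophoresis 24 h post-dosing; positive direction versus DMSO, medium containing 3 nM 6-alpha-fluorotestosterone and 1.5 nM norgestrel.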
# [10] = ATG_XTT_Cytotoxicity_XSP2: Cytotoxicity Assessment in the Attagene TRANS-FACTORIAL Multi-Species (XSP2) HepG2 Assay (AID 2283837)
# Procedure, shortened: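 HepG2 cells, transiently transfected with multiple reporter constructs, exposed to chemical for 24 h. Cell number assessed with XTT fluorescence read-out; loss of signal fitted relative to DMSO.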
# Sequence of frog Thyroid hormone Receptor alpha (TRa), thra-a (gene 397942) (P15204 whole entry, looked up, the tested form may be a part): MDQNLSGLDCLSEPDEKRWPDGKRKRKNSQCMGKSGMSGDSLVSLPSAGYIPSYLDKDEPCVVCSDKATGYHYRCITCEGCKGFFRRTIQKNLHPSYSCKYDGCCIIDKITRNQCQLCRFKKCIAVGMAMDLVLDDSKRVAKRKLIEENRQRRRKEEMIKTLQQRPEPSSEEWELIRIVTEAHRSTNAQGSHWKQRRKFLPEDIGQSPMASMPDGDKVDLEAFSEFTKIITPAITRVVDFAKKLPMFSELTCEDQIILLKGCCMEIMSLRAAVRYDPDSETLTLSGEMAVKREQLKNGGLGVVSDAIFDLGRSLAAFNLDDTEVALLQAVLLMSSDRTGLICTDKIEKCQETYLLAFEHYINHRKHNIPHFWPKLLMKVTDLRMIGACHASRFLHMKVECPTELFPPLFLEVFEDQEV
# Sequence of human Thyroid hormone Receptor alpha (TRa), THRA (gene 7067) (P10827 whole entry, looked up, the tested form may be a part): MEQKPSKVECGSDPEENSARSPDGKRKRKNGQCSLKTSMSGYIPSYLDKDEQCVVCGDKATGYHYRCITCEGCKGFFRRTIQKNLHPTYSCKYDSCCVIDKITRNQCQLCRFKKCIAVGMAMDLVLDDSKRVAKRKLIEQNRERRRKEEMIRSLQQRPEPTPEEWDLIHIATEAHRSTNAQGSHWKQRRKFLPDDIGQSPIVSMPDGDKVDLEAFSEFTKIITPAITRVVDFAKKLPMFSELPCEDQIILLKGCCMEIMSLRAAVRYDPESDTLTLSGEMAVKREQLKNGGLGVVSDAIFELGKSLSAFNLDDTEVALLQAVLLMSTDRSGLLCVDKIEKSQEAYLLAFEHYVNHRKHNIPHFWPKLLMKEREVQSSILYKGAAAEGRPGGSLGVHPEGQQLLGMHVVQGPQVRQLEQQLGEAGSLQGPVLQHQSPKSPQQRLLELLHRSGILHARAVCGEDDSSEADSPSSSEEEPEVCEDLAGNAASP
# Sequence of zebrafish Thyroid Hormone Receptor beta (TRb), thrb (gene 30607) (Q9PVE4 whole entry, looked up): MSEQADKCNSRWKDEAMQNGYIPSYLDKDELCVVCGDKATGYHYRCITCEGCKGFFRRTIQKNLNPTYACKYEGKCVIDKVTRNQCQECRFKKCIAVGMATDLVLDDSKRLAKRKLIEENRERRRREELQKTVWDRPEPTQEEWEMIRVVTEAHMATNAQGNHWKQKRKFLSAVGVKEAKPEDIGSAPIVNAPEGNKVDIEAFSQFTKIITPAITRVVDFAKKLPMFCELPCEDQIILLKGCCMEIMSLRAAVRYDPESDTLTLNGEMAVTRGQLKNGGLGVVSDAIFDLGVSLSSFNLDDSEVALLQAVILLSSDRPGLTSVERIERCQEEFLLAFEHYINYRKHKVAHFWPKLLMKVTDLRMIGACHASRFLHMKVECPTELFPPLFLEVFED
# Sequence of human Thyroid hormone Receptor beta (TRb), THRB (gene 7068) (P10828 whole entry, looked up, the tested form may be a part): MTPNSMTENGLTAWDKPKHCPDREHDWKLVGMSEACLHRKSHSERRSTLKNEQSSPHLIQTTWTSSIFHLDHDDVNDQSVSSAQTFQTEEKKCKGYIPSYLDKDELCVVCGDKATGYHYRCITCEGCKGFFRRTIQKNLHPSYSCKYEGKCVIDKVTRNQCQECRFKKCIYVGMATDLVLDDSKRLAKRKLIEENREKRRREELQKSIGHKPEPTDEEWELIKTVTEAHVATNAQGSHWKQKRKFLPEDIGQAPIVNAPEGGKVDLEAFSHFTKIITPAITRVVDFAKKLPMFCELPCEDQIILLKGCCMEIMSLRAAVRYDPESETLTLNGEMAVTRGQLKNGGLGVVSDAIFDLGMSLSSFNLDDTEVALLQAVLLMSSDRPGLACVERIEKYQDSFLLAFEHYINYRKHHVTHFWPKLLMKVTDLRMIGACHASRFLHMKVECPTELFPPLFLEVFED
smiles,measurement,setting,value
Brc1ccc(Oc2ccccc2)cc1,outcome,[1],inactive
same,outcome,[2],inactive
Clc1ccc(C(c2ccc(Cl)cc2)C(Cl)(Cl)Cl)cc1,outcome,[3],inactive
same,outcome,[4],inactive
same,outcome,[5],inactive
same,outcome,[6],inactive
same,outcome,[7],inactive
same,outcome,[8],inactive
same,outcome,[2],inactive
ClC1=C(Cl)C2(Cl)C3C(Cl)C=CC3C1(Cl)C2(Cl)Cl (stereo not drawn),outcome,[1],inactive
same,outcome,[2],inactive
O=[N+]([O-])c1ccc(Oc2ccc(Cl)cc2Cl)cc1,outcome,[3],inactive
same,outcome,[9],inactive
same,outcome,[4],inactive
same,outcome,[5],inactive
same,outcome,[10],inactive
same,outcome,[6],inactive
same,outcome,[7],inactive
same,outcome,[8],inactive
same,outcome,[1],inactive
same,outcome,[2],inactive
c1ccc2c(c1)oc1ccccc12,outcome,[1],inactive
same,outcome,[2],inactive
CCCCC(CC)COC(=O)c1ccc(C(=O)OCC(CC)CCCC)c(C(=O)OCC(CC)CCCC)c1 (stereo not drawn),outcome,[9],inactive
same,outcome,[5],inactive
same,outcome,[10],inactive
same,outcome,[6],inactive
same,outcome,[7],inactive
same,outcome,[8],inactive
Clc1ccc(C(c2ccc(Cl)cc2)C(Cl)Cl)cc1,outcome,[3],inactive
same,outcome,[4],inactive
same,outcome,[8],inactive
same,outcome,[1],inactive
same,outcome,[2],inactive
CCOC(=O)[C@]1(c2ccccc2)Oc2ccccc2[C@@H]1N,outcome,[1],inactive
same,AC50,[2],1.38 µM (active)
ClC1=C(Cl)[C@]2(Cl)[C@H]3[C@H]([C@@H]4C=C[C@H]3C4)[C@@]1(Cl)C2(Cl)Cl,outcome,[1],inactive
same,outcome,[2],inactive
CC(C)(C)C(O)(CCc1ccc(Cl)cc1)Cn1cncn1 (stereo not drawn),outcome,[3],inactive
same,outcome,[9],inactive
same,outcome,[4],inactive
same,outcome,[5],inactive
same,outcome,[10],inactive
same,outcome,[6],inactive
same,outcome,[8],inactive
same,outcome,[2],inactive
COP(=S)(OC)SCN1C(=O)c2ccccc2C1=O,outcome,[2],inactive
CCCCCCCCn1sccc1=O,outcome,[1],inactive
same,outcome,[2],inactive
c1ccc2c(c1)-c1cccc3cccc-2c13,outcome,[3],inactive
same,outcome,[9],inactive
same,outcome,[4],inactive
same,outcome,[5],inactive
same,outcome,[10],inactive
same,outcome,[6],inactive
same,outcome,[7],inactive
same,outcome,[8],inactive
O=[N+]([O-])C(Br)(CO)CO,outcome,[2],inactive
C[C@]12C=CC3=C4CCC(=O)C=C4CC[C@H]3[C@@H]1CC[C@@H]2O,outcome,[4],inactive
same,AC50,[8],0.0256 µM (active)
Nc1ccc(Cl)cc1N,AC50,[1],50 µM (active)
same,outcome,[2],inactive
CC(C)(O)c1cnn2c(-c3ccc(F)c(-c4c(F)cccc4C#N)c3)cnc2n1,outcome,[1],inactive
same,outcome,[2],inactive
CC(C)COC(=O)c1ccccc1C(=O)OCC(C)C,outcome,[2],inactive
Oc1ccc2ccc3cccc4ccc1c2c34,outcome,[3],inactive
same,outcome,[9],inactive
same,outcome,[4],inactive
same,outcome,[5],inactive
same,AC50,[10],151 µM (active)
same,AC50,[7],22.7 µM (active)
same,outcome,[7],inactive
same,outcome,[1],inactive
same,outcome,[2],inactive
CN(C)c1ccc(C(=O)c2ccc(N(C)C)cc2)cc1,outcome,[1],inactive
same,outcome,[2],inactive
CCC[CH2][Sn]([Cl])([CH2]CCC)[CH2]CCC,outcome,[3],inactive
same,outcome,[9],inactive
same,outcome,[4],inactive
same,outcome,[5],inactive
same,outcome,[6],inactive
same,outcome,[7],inactive
same,AC50,[8],0.649 µM (active)
same,AC50,[1],8.22 µM (active)
same,AC50,[2],3.44 µM (active)
[Cl-].[Cl-].[Hg+2],AC50,[1],7.02 µM (active)
same,AC50,[2],39.4 µM (active)
CCNS(=O)(=O)C(F)(F)C(F)(F)C(F)(F)C(F)(F)C(F)(F)C(F)(F)C(F)(F)C(F)(F)F,outcome,[1],inactive
same,outcome,[2],inactive
CC(C)(OOC(C)(C)c1ccccc1)c1ccccc1,outcome,[1],inactive
same,outcome,[2],inactive
CCC(C)c1ccc(O)cc1 (stereo not drawn),outcome,[3],inactive
same,outcome,[9],inactive
same,outcome,[4],inactive
same,outcome,[5],inactive
same,outcome,[10],inactive
same,outcome,[6],inactive
same,outcome,[7],inactive
same,outcome,[8],inactive
same,outcome,[1],inactive
same,outcome,[2],inactive
Cc1cccc(N)c1N,outcome,[1],inactive
same,outcome,[2],inactive
CCCCOC(=O)c1ccccc1C(=O)OCc1ccccc1,outcome,[3],inactive
same,outcome,[9],inactive
same,outcome,[4],inactive
same,outcome,[5],inactive
same,outcome,[7],inactive
same,outcome,[8],inactive
same,outcome,[1],inactive
same,outcome,[2],inactive
CCCCCOC(=O)c1ccccc1C(=O)OCCCCC,AC50,[3],174 µM (active)
same,outcome,[9],inactive
same,outcome,[7],inactive
same,outcome,[8],inactive
same,outcome,[2],inactive
Cc1cc(N=Nc2ccccc2C)ccc1N,outcome,[1],inactive
same,outcome,[2],inactive
